± gives the standard deviation of the averaged measurements.
How the values were obtained:
Drosophila melanogaster [1] = experiment: olfactory response index (dipstick assay) (fraction of flies (RI; 1 aversion, 0.5 indifferent, 0 attraction)); higher = stronger aversion to the odorant; settings: odorant concentration: 1% v/v, male
Drosophila melanogaster [2] = experiment: as above; settings: odorant concentration: 1% v/v, female
[3] = genotype (tubulin-GAL4 x UAS-RNAi line; control = progenitor): A5
[4] = genotype (tubulin-GAL4 x UAS-RNAi line; control = progenitor): control
[5] = genotype (tubulin-GAL4 x UAS-RNAi line; control = progenitor): obp 18a
[6] = genotype (tubulin-GAL4 x UAS-RNAi line; control = progenitor): obp 22a
[7] = genotype (tubulin-GAL4 x UAS-RNAi line; control = progenitor): obp 28a
[8] = genotype (tubulin-GAL4 x UAS-RNAi line; control = progenitor): obp 56a
[9] = genotype (tubulin-GAL4 x UAS-RNAi line; control = progenitor): obp 56c
[10] = genotype (tubulin-GAL4 x UAS-RNAi line; control = progenitor): obp 56f
[11] = genotype (tubulin-GAL4 x UAS-RNAi line; control = progenitor): obp 57a
[12] = genotype (tubulin-GAL4 x UAS-RNAi line; control = progenitor): obp 57b
[13] = genotype (tubulin-GAL4 x UAS-RNAi line; control = progenitor): obp 58c
[14] = genotype (tubulin-GAL4 x UAS-RNAi line; control = progenitor): obp 59a
[15] = genotype (tubulin-GAL4 x UAS-RNAi line; control = progenitor): obp 83a
[16] = genotype (tubulin-GAL4 x UAS-RNAi line; control = progenitor): obp 83c
[17] = genotype (tubulin-GAL4 x UAS-RNAi line; control = progenitor): obp 93a
[18] = genotype (tubulin-GAL4 x UAS-RNAi line; control = progenitor): obp 99b
[19] = genotype (tubulin-GAL4 x UAS-RNAi line; control = progenitor): obp 56h
[20] = genotype (tubulin-GAL4 x UAS-RNAi line; control = progenitor): obp 58b

Compound	olfactory response index (Drosophila melanogaster [1]; [3])	olfactory response index (Drosophila melanogaster [1]; [4])	olfactory response index (Drosophila melanogaster [1]; [5])	olfactory response index (Drosophila melanogaster [1]; [6])	olfactory response index (Drosophila melanogaster [1]; [7])	olfactory response index (Drosophila melanogaster [1]; [8])	olfactory response index (Drosophila melanogaster [1]; [9])	olfactory response index (Drosophila melanogaster [1]; [10])	olfactory response index (Drosophila melanogaster [1]; [11])	olfactory response index (Drosophila melanogaster [1]; [12])	olfactory response index (Drosophila melanogaster [1]; [13])	olfactory response index (Drosophila melanogaster [1]; [14])	olfactory response index (Drosophila melanogaster [1]; [15])	olfactory response index (Drosophila melanogaster [1]; [16])	olfactory response index (Drosophila melanogaster [1]; [17])	olfactory response index (Drosophila melanogaster [1]; [18])	olfactory response index (Drosophila melanogaster [1]; [19])	olfactory response index (Drosophila melanogaster [2]; [3])	olfactory response index (Drosophila melanogaster [2]; [4])	olfactory response index (Drosophila melanogaster [2]; [5])	olfactory response index (Drosophila melanogaster [2]; [6])	olfactory response index (Drosophila melanogaster [2]; [7])	olfactory response index (Drosophila melanogaster [2]; [8])	olfactory response index (Drosophila melanogaster [2]; [9])	olfactory response index (Drosophila melanogaster [2]; [10])	olfactory response index (Drosophila melanogaster [2]; [11])	olfactory response index (Drosophila melanogaster [2]; [12])	olfactory response index (Drosophila melanogaster [2]; [20])	olfactory response index (Drosophila melanogaster [2]; [13])	olfactory response index (Drosophila melanogaster [2]; [14])	olfactory response index (Drosophila melanogaster [2]; [15])	olfactory response index (Drosophila melanogaster [2]; [16])	olfactory response index (Drosophila melanogaster [2]; [17])	olfactory response index (Drosophila melanogaster [2]; [18])	olfactory response index (Drosophila melanogaster [2]; [19])
COC(=O)c1ccccc1O [methyl salicylate]	0.331 ± 0.2	0.13 ± 0.099	0.0711 ± 0.077	0.179 ± 0.09	0.249 ± 0.1	0.161 ± 0.056	0.181 ± 0.16	0.173 ± 0.11	0.038 ± 0.036	0.193 ± 0.15	0.159 ± 0.068	0.368 ± 0.047	0.225 ± 0.13	0.14 ± 0.032	0.294 ± 0.18	0.108 ± 0.042	0.147 ± 0.04	0.49 ± 0.19	0.558 ± 0.091	0.114 ± 0.14	0.486 ± 0.086	0.384 ± 0.081	0.523 ± 0.13	0.27 ± 0.14	0.295 ± 0.068	0.356 ± 0.1	0.384 ± 0.23	0.287 ± 0.066	0.381 ± 0.22	0.616 ± 0.093	0.454 ± 0.19	0.654 ± 0.066	0.491 ± 0.02	0.308 ± 0.16	0.63 ± 0.22
CCc1cnccn1 [2-ethylpyrazine]	0.416 ± 0.069	0.118 ± 0.067	0.0666 ± 0.045	0.0894 ± 0.038	0.472 ± 0.092	0.194 ± 0.068	0.206 ± 0.11	0.247 ± 0.11	0.114 ± 0.085	0.0743 ± 0.059	0.144 ± 0.016	0.385 ± 0.17	0.221 ± 0.036	0.167 ± 0.082	0.342 ± 0.071	0.146 ± 0.061	0.319 ± 0.058	0.581 ± 0.074	0.524 ± 0.027	0.393 ± 0.2	0.435 ± 0.1	0.581 ± 0.0069	0.409 ± 0.078	0.497 ± 0.13	0.568 ± 0.16	0.304 ± 0.2	0.4 ± 0.14	0.256 ± 0.14	0.419 ± 0.22	0.638 ± 0.033	0.567 ± 0.092	0.522 ± 0.12	0.552 ± 0.076	0.159 ± 0.089	0.492 ± 0.14
CCCCCC(C)=O [2-heptanone]	0.365 ± 0.086	0.0673 ± 0.066	0.32 ± 0.1	0.304 ± 0.1	0.331 ± 0.084	0.185 ± 0.082	0.239 ± 0.077	0.395 ± 0.14	0.214 ± 0.038	0.368 ± 0.13	0.328 ± 0.063	0.444 ± 0.12	0.339 ± 0.11	0.352 ± 0.13	0.345 ± 0.26	0.138 ± 0.044	0.393 ± 0.17	0.49 ± 0.16	0.483 ± 0.17	0.409 ± 0.092	0.417 ± 0.12	0.526 ± 0.081	0.392 ± 0.12	0.494 ± 0.073	0.452 ± 0.21	0.718 ± 0.062	0.571 ± 0.15	0.277 ± 0.015	0.272 ± 0.051	0.598 ± 0.13	0.4 ± 0.15	0.537 ± 0.17	0.443 ± 0.18	0.28 ± 0.017	0.513 ± 0.22
